Data published in PubChem BioAssay AID434926 (Sanford-Burnham Center for Chemical Genomics, 2010).
The list shows a part of the results. Active and inactive are the calls of the source.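 How the source made its calls: active means at least twofold enzyme activation in any of six single-dose repeats, which the averaged readout prints as negative percent; inactive means the rest.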

The compounds below were run against Intestinal-type alkaline phosphatase (Homo sapiens) (UniProt P09923) (assay: enhancement of intestinal alkaline phosphatase activity – biochemical, luminescence, single concentration, uHTS hits, confirmation (AID 434926)). Details: purified IAP, CDP-Star luminescence, 30 min; at 8.3 µM; hits give low values.
Chain of Intestinal-type alkaline phosphatase (Homo sapiens) (P09923 whole entry, looked up): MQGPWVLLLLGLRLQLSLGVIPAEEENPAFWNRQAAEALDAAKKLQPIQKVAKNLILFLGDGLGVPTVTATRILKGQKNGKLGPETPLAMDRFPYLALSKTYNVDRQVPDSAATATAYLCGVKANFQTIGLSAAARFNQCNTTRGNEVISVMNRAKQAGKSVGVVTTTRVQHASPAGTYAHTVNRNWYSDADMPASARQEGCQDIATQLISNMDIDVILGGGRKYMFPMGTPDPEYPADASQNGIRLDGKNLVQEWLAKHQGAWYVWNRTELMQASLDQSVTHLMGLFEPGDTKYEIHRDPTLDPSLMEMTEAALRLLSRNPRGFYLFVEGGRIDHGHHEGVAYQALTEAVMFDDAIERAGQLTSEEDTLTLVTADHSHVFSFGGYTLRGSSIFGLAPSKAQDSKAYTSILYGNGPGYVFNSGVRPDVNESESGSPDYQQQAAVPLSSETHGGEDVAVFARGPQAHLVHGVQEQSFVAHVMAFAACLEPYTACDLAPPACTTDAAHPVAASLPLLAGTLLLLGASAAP

Compound | activation (%Activity, negative = activation)
O=C(Nc1ccon1)c1nc[nH]c1C(=O)NCc1ccccc1 | 88.5% (inactive)
c1ccc(CSCCc2ccncc2)cc1 | -33.2% (active)
COc1cccc(/C=N\NC(=O)C2=NNC(=O)C2C)c1O (centres undefined) | 34.8% (inactive)
COc1ccc(CN2CCC(n3nccc3NC(=O)CCCc3ccccc3)CC2)cc1C | -127% (active)
COc1cccc(/C=N/NC(=O)c2[nH]nc3c2CCc2ccccc2-3)c1O | 13.9% (inactive)
CCCCOC(=O)Nc1sc2nc(C)cc(C)c2c1-n1cccc1 | -49% (inactive)
O=C(NCCN1CCOCC1)[C@H](Cc1ccccc1)N1C(=O)c2ccccc2C1=O | -5.42% (inactive)
NC(=O)COc1ccc(NC(=O)c2ccccc2-c2ccccc2)cc1 | 9.49% (inactive)
N#C/C(=C\c1ccc(O)c(O)c1)C(=O)NCc1ccccc1 | -0.121% (inactive)
CC(=O)c1ccc(NC(=O)C2CCCN2S(=O)(=O)c2cccs2)cc1 (centres undefined) | -85.1% (active)
COc1ccc2c(c1OC)C(=O)N(c1ncn[nH]1)C2 | 12.6% (inactive)
Cc1cccc(NS(=O)(=O)c2cccc(C(=O)NNC(=O)c3ccccc3O)c2)c1 | 29.2% (inactive)
O=C(Nc1cccc(-c2cccc(Cl)c2)c1)C1CCN(C2CCC2)CC1 | -7.84% (inactive)
Cn1c(=O)c2c(nc(N/N=C/c3cccs3)n2Cc2ccc(Br)cc2)n(C)c1=O | -8.19% (inactive)
Oc1cccc(/C=N/Nc2ccc(Cl)nn2)c1O | 1.16% (inactive)
COc1cccc(CNS(=O)(=O)c2ccc3c(c2)N(C(C)=O)CCS3)c1 | -34.5% (inactive)
Cc1cc(C(=O)NC2CC(C)(C)Cc3c2cnn3-c2ccccc2)n[nH]1 (centres undefined) | 62.1% (inactive)
Cc1cc(C)cc(NC(=O)NC2CCN(CC(=O)Nc3cccc(Cl)c3C)CC2)c1 | 1.71% (inactive)
O=C(NNC(=S)Nc1ccccc1)c1cccc(S(=O)(=O)N2CCOCC2)c1 | -70.7% (inactive)
COc1cc(/C=C2/SC(=S)N(Cc3ccccc3)C2=O)cc(OC)c1O | 3.41% (inactive)
CC(=NCc1ccc2c(c1)OCO2)C1=C(O)c2ccccc2C1=O | -2.92% (inactive)
CCOC(=O)c1cn[nH]c1NC(=S)Nc1ccccc1 | -69.2% (inactive)
CC(C)Oc1ccc(CCC(=O)NNC(=S)NCc2ccccc2)cc1 | 46.5% (inactive)
CCC(C)C(=O)Nc1ccccc1N1CCN(c2ccc(F)cc2)CC1 (centres undefined) | 13.6% (inactive)
